The target in experiment [1] is Bile acid receptor (Homo sapiens) (UniProt Q96RI1). The experiment can be described thus: ATG_IR1_CIS: Attagene CIS-FACTORIAL HepG2 Assay for human Nuclear Receptor Subfamily 1 Group H Member 4 (NR1H4), IR1 submotif (AID 2282946). The note with it: IR1 reporter transcription, actives raise or lower the signal. Put shortly:
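Readout: reporter transcript levels by RT-PCR with fluorescent capillary electrophoresis, from HepG2 cells transiently transfected with multiplexed cis-regulated reporters and dosed 24 h. Gain- or loss-of-signal fitted versus DMSO negative control.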

Experiment [2] can be described thus: ATG_GRE_CIS: Attagene CIS-FACTORIAL HepG2 Assay for human Glucocorticoid Response Elements (GRE) (AID 2282947). To be noted: HepG2 GRE cis-reporter, Attagene multiplex mRNA; actives raise or lower the signal. In a few lines:
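HepG2, transient cis-reporter transfection, 24 h. Reporter mRNA: RT-PCR then CE, fluorescence. Fit both directions vs DMSO.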

Experiment [3] can be described thus: ATG_ISRE_CIS: Attagene CIS-FACTORIAL HepG2 Assay for human Interferon Regulatory Factor 1 (IRF1) binding to an Interferon-Stimulated Response Element (ISRE) (AID 2282948). To be noted: HepG2 ISRE cis-reporter (Attagene), mRNA transcription readout; actives raise or lower the signal. Put shortly:
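Signal reflects induction or loss of ISRE-linked reporter mRNA in transiently transfected HepG2 cells after a 24 h treatment, detected by fluorescent RT-PCR fragments on capillary electrophoresis and normalised to DMSO.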

Experiment [4] in a line: ATG_M_32_CIS: Attagene CIS-FACTORIAL HepG2 Assay for M32 Transcription Factor (Internal Marker) (AID 2282949).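 Also: background control marker of the multiplexed CIS panel rather than a real target.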 The note with it: HepG2 Attagene cis-factorial M32 reporter, mRNA; actives raise or lower the signal. Put shortly: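 Transient MRTU transfection of HepG2; 24 h compound treatment; TriZol RNA, oligo(dT) RT, reporter PCR, 6-FAM primer extension, HpaI cut, CE. Gain/loss of signal vs DMSO.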

The nature of experiment [5]: ATG_M_06_CIS: Attagene CIS-FACTORIAL HepG2 Assay for M06 Transcription Factor (Internal Marker) (AID 2282950). To be noted: HepG2 Attagene CIS-FACTORIAL M06 internal marker reporter; actives raise or lower the signal. In a few lines:
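HepG2 cells transiently transfected with cis-regulated multiple reporter transcription units were exposed to chemical for 24 h; reporter mRNA was quantified by RT-PCR, 6-FAM primer labelling, HpaI digestion and capillary electrophoresis, fitted bidirectionally against DMSO.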

The target of experiment [6] is Hepatocyte nuclear factor 6 (Homo sapiens) (UniProt Q9UBC0). Put plainly: ATG_HNF6_CIS: Attagene CIS-FACTORIAL HepG2 Assay for human Hepatocyte Nuclear Factor 6 (HNF6) (AID 2282952). The note with it: HepG2 Attagene cis-factorial HNF6 reporter transcription; actives raise or lower the signal. In a few lines: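 First, HepG2 cells were transfected with the multiplexed cis reporter library and dosed with chemical for 24 h. Next, RNA was reverse-transcribed, PCR-amplified and fluorescently labelled. Finally, HpaI-digested fragments were read by capillary electrophoresis.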

The nature of experiment [7]: ATG_MRE_CIS: Attagene CIS-FACTORIAL HepG2 Assay for human Metal Responsive Element (MRE) (AID 2282954). The note with it: HepG2 MRE cis-reporter transcription, Attagene multiplex; actives raise or lower the signal. In a few lines: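 Readout: capillary electrophoresis of 6-FAM-labelled, HpaI-digested RT-PCR reporter products. System: HepG2 cells carrying transient multiplexed cis reporters, dosed 24 h. Analysis: bidirectional fit, DMSO baseline.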

For experiment [8], the target named is Hypoxia-inducible factor 1-alpha (Homo sapiens) (UniProt Q16665). Put plainly: ATG_HIF1a_CIS: Attagene CIS-FACTORIAL HepG2 Assay for human Hypoxia Inducible Factor 1 (HIF1A) (AID 2282951). To be noted: HepG2 Attagene cis-factorial HIF1a reporter transcription; actives raise or lower the signal. Put shortly: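 HepG2 cells transiently transfected with multiple cis-regulated reporter transcription units measure endogenous transcription factor activity. After 24 h exposure, reporter mRNA is quantified by RT-PCR with 6-FAM labelling, HpaI digestion and capillary electrophoresis. Bidirectional fitting against DMSO.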

Experiment [9] addresses Heat shock factor protein 1 (Homo sapiens) (UniProt Q00613). Put plainly: ATG_HSE_CIS: Attagene CIS-FACTORIAL HepG2 Assay for human Heat Shock Transcription Factor 1 (HSE) (AID 2282953). The note with it: HepG2 HSE cis-reporter, Attagene RNA transcription; actives raise or lower the signal. In a few lines:
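HepG2 cells transiently transfected with multiple reporter transcription units under cis-regulatory promoter control, measuring endogenous transcription factor activity. After 24 h chemical exposure, reporter mRNA quantified by RT-PCR, fluorescent labelling, HpaI digestion and capillary electrophoresis; bidirectional fit versus DMSO.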

A short description of experiment [10]: ATG_PBREM_CIS: Attagene CIS-FACTORIAL HepG2 Assay for human Phenobarbital-responsive Enhancer Module (PBREM) (AID 2282955). To be noted: HepG2 PBREM cis-reporter, Attagene multiplexed transcription; actives raise or lower the signal. In a few lines: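 HepG2 cells transiently transfected with multiple cis-regulated reporter units measure endogenous transcription factor activity; 24 h compound exposure. Reporter mRNA quantified by RT-PCR, fluorescent labelling, HpaI digestion and capillary electrophoresis; bidirectional fit versus DMSO.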

Activity calls are given as the source filed them. The calls were made as follows: active = hit-call score of the fitted dose curve at least 0.9, where 1 is the maximum; inactive = score below 0.9.

In PubChem BioAssay (EPA / NIEHS) one finds outcome and AC50 data, which are given here for 29 compounds.

Heat shock factor protein 1 (Homo sapiens), sequence (Q00613 whole entry, looked up): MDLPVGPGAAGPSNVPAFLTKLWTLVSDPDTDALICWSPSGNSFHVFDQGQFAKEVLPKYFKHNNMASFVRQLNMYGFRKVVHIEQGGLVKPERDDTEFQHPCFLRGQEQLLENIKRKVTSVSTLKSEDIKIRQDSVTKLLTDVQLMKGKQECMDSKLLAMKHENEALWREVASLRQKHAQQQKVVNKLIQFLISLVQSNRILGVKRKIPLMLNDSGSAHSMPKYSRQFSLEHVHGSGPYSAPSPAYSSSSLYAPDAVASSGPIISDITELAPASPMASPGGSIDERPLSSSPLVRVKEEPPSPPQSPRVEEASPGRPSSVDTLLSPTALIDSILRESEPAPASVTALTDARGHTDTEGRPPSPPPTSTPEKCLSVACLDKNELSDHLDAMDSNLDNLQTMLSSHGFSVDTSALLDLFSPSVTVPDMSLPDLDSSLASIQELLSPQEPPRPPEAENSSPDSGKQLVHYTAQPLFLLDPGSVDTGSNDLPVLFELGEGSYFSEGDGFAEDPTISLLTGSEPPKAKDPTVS
Hepatocyte nuclear factor 6 (Homo sapiens), sequence (Q9UBC0 whole entry, looked up, the tested form may be a part): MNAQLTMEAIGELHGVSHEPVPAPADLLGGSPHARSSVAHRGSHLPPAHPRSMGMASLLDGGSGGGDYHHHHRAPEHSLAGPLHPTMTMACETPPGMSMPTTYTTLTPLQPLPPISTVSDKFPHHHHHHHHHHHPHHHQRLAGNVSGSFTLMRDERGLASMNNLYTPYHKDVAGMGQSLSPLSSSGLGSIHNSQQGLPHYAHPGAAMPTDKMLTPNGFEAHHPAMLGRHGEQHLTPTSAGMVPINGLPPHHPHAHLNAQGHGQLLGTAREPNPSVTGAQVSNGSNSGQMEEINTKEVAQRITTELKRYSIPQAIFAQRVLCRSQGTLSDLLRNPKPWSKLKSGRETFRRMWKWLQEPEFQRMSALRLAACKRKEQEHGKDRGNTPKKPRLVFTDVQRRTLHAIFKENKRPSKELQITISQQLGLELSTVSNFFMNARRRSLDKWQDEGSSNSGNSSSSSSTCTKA
Bile acid receptor (Homo sapiens), sequence (Q96RI1 whole entry, looked up): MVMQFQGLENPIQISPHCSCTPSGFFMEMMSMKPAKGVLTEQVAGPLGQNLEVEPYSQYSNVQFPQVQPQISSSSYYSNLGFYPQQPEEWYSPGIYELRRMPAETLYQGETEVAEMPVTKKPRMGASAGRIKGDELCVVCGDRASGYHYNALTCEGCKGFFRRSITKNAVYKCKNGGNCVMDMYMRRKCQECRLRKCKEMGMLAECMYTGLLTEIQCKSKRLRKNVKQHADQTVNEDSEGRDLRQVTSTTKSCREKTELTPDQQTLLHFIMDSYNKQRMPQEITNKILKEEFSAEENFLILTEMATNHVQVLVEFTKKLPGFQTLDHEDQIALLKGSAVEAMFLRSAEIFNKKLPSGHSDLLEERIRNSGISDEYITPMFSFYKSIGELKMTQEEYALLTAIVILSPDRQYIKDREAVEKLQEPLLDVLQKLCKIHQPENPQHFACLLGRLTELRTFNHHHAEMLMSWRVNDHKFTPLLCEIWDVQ
Hypoxia-inducible factor 1-alpha (Homo sapiens), sequence (Q16665 whole entry, looked up): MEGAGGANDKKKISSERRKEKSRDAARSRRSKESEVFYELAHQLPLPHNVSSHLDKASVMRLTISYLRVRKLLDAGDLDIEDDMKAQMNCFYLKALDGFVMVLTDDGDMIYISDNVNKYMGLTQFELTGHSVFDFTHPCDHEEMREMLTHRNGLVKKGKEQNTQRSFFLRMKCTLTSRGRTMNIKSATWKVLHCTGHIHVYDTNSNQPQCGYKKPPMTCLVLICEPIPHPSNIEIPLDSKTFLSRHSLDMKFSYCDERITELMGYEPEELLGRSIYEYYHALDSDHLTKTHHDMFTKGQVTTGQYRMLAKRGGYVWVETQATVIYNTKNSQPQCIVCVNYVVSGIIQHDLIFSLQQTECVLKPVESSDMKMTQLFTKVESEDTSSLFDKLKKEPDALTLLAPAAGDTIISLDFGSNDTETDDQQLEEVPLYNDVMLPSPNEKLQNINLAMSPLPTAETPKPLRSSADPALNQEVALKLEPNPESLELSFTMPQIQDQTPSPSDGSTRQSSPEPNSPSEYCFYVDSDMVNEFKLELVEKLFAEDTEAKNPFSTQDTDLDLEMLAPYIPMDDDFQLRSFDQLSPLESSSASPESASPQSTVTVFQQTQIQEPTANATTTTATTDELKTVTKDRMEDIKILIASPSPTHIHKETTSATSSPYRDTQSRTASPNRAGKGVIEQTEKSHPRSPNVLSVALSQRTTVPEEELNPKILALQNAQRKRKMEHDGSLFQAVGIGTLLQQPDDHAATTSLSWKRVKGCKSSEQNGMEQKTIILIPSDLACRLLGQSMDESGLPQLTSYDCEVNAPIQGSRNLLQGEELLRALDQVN

`CC(C)=CCC[C@H](C)CC=O`: the outcome in [1], in [2], in experiment [3], in experiment [4], in experiment [5] and in experiment [6] was inactive. In addition, the result in [7] was inactive.
For `C=C(C)C(=O)OCCOC(=O)CC(C)=O`, the call in experiment [1], in [2], in experiment [3], in experiment [4], in experiment [8] and in experiment [6] was inactive. Besides, the compound was classed as inactive in experiment [9] and in experiment [7].
Regarding `C=CC(C)(C)O`, the compound was called inactive in experiment [1], in [2], in [3], in experiment [4], in experiment [8] and in [6]. Besides, the call in [9], in [7] and in [10] was inactive.
In the case of `C=CCOC(=O)CCC1CCCCC1`, the call in [1], in experiment [2], in experiment [3], in experiment [4], in experiment [5] and in experiment [8] was inactive. The compound was called inactive in experiment [7] and in experiment [10].
As to `Clc1ccc(Cl)c(Cl)c1Cl`, the outcome in experiment [1], in experiment [2], in experiment [3], in [4], in [8] and in experiment [6] was inactive. The result in [9], in experiment [7] and in experiment [10] was inactive.
As to `CC(=O)C(C)=O`, in experiment [1], the half-maximal activity concentration (AC50) is 28.8 µM (active). The compound was called inactive in experiment [2], in experiment [3], in experiment [4], in [5], in experiment [6] and in experiment [9]. Moreover, the outcome in experiment [7] and in experiment [10] was inactive.
With `CC1CCC(C(C)(C)O)CC1` (centres undefined), the outcome in [1], in experiment [2], in experiment [3], in [4], in experiment [5] and in experiment [8] was inactive. The result in [9], in experiment [7] and in [10] was inactive.
For `O=C1c2ccccc2C(=O)N1SC1CCCCC1`, the figures for the AC50 in [1], in [2] and in [9] were 142 µM (active), 169 µM (active) and 37.9 µM (active), respectively. In addition, the compound was called inactive in experiment [3], in experiment [8], in experiment [6], in experiment [7] and in [10].
With `CSc1nnc(C(C)(C)C)c(=O)[nH]1`, the result in [1], in [2], in [3], in experiment [4], in experiment [5] and in [8] was inactive. In addition, the outcome in [6], in experiment [7] and in experiment [10] was inactive.
For the compound `OCCN1CCNCC1`, the call in [1], in experiment [2], in experiment [3], in [5], in [8] and in [6] was inactive. Moreover, the result in experiment [9], in [7] and in [10] was inactive.
`O=C(O)c1ccc([N+](=O)[O-])cc1`: the outcome in [1], in experiment [2], in experiment [3], in [4], in experiment [5] and in [8] was inactive. Further, the compound was called inactive in experiment [6], in [7] and in experiment [10].
Take `CC(CCO)CCCC(C)(C)O` (centres undefined): the compound was classed as inactive in experiment [1], in experiment [2], in experiment [3], in experiment [4], in experiment [8] and in experiment [6]. For the same compound, the outcome in experiment [7] and in experiment [10] was inactive.
Regarding `OCc1cccnc1`, the call in experiment [1], in experiment [2], in experiment [3], in experiment [4], in experiment [6] and in experiment [9] was inactive. Moreover, the compound was called inactive in [7] and in experiment [10].
For `NCCCN1CCOCC1`, the call in experiment [1], in [2], in experiment [3], in experiment [4], in experiment [8] and in experiment [9] was inactive. Further, the compound was called inactive in experiment [7] and in experiment [10].
`Nc1cc([N+](=O)[O-])ccc1Cl`: the result in [1], in [2], in experiment [3], in experiment [4], in experiment [5] and in experiment [8] was inactive. The outcome in [9], in experiment [7] and in [10] was inactive.
For the compound `COC(=O)C1=C(C)NC(C)=C(C(=O)OCCN(C)Cc2ccccc2)C1c1cccc([N+](=O)[O-])c1` (centres undefined), the outcome in [1], in experiment [2], in experiment [4] and in experiment [5] was inactive. Further, the half-maximal activity concentration (AC50) was 26.2 µM (active) in experiment [3], 54.6 µM (active) in experiment [9], 19.8 µM (active) in experiment [7] and 0.238 µM (active) in experiment [10].
For the compound `CC(C)=CCCC(C)CC=O` (centres undefined), the compound was called inactive in experiment [1], in [2], in [3], in experiment [4], in experiment [5] and in experiment [6]. In experiment [7], the result was inactive.
For the compound `O=C(O)CCCCCCCCCCC(=O)O`, the compound was called inactive in experiment [1], in experiment [2], in [3], in [5], in experiment [8] and in experiment [6]. In addition, the result in [9], in [7] and in [10] was inactive.
As for `O=C(Nc1ccccc1)c1cc([N+](=O)[O-])ccc1Cl`, the compound was called inactive in experiment [1], in [2], in [4], in [5] and in experiment [6]. Also, the AC50 in experiment [3] is 38.3 µM (active); in experiment [9] it was 154 µM (active); in experiment [7], 18.5 µM (active).
With `O=Cc1ccc(Cl)c([N+](=O)[O-])c1`, the AC50 in experiment [1] is 63.7 µM (active); in [3] it was 149 µM (active); in experiment [8], 139 µM (active); in [6] it was 134 µM (active); in [7], 142 µM (active). Moreover, the compound was called inactive in experiment [2], in experiment [4] and in [10].
On to `CC(C)(Oc1ccc(CCNC(=O)c2ccc(Cl)cc2)cc1)C(=O)O`, for which the outcome in experiment [1], in experiment [2], in experiment [3], in experiment [4], in [5] and in [6] was inactive. The compound was called inactive in [9], in [7] and in experiment [10].
Consider `CCCCC/C=C/C=C/C=O`, for which, in [1], the AC50 was 144 µM (active). Further, the compound was classed as inactive in experiment [2], in experiment [3], in [4], in experiment [5], in experiment [6] and in experiment [7]. The outcome in [10] was inactive.
Take `CCCC(=O)C(C)=O`: the result in experiment [1], in experiment [2], in [3], in experiment [4], in experiment [5] and in [8] was inactive. In addition, the compound was classed as inactive in [9] and in [7].
In the case of `CC(=O)OCCC(C)CC(C)(C)C` (centres undefined), the compound was called inactive in experiment [1], in experiment [2], in [3], in experiment [4], in experiment [5] and in experiment [8]. For the same compound, the outcome in experiment [6] and in experiment [10] was inactive.
On to `Cc1ccc(C=O)cc1`, for which the call in experiment [1], in experiment [2], in experiment [3], in [9] and in [7] was inactive.
`OCC(CO)(CO)COCC(CO)(CO)CO`: the call in experiment [1], in experiment [3], in [5], in experiment [8], in experiment [6] and in experiment [9] was inactive. The result in experiment [7] and in [10] was inactive.
`Clc1nc(C(Cl)(Cl)Cl)c(Cl)c(Cl)c1Cl`: the AC50 in [1] is 22.6 µM (active); in experiment [3], 62.7 µM (active); in [9], 53.9 µM (active). The result in experiment [4], in experiment [8] and in [10] was inactive.
In the case of `CC(=O)O[C@]1(C(C)=O)CC[C@H]2[C@@H]3C[C@H](C)C4=CC(=O)CC[C@]4(C)[C@H]3CC[C@@]21C`, the call in experiment [1], in [4], in experiment [5], in experiment [8], in experiment [6] and in experiment [10] was inactive. The AC50 in experiment [3] is 67.1 µM (active); in [7] it was 49.9 µM (active).
For the compound `CC(=O)C=CC1=C(C)CCCC1(C)C`, the compound was called inactive in experiment [1], in experiment [3], in [4], in experiment [5], in experiment [6] and in experiment [9]. The compound was called inactive in experiment [7].

By AC50 is commonly meant the concentration giving half of the maximal activity seen.
